Potency data for 36 compounds are collected here from PubChem BioAssay (Tox21).

Where “and” joins values, the source holds several entries; their conditions need not be identical. Identical values can stand only once. Results filed as inconclusive are left out. A call without a number means that no potency is given here. Calls of active or inactive are those of the source. Calls follow the shape of the dose curve; as a rule, active = well fitted curve in the direction sought with a large enough effect in the repeat runs; inconclusive = weak or mixed curves; inactive = no such curve, though single readings can be large; an effect the other way counts as inactive or inconclusive.
Potency is read from the fitted curve at half-maximal effect.

The first assay can be described thus: qHTS RealTime-Glo MT Cell Viability Assay in HepG2 cells - 8 hour (AID 1224873). Also: nearly all actives have a fitted effect of over 55% in size. The conditions noted are these: RealTime-Glo luminescence; series mostly up to 76.8 µM. An outline of the steps:
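HepG2 cells mixed with RealTime-Glo MT reagents (NanoLuc plus cell-permeant prosubstrate) were seeded at 600 cells/well, incubated 5 h at 37 C/5% CO2, then pinned with compounds in DMSO; nonlytic luminescence tracked viability during 40 h treatment.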
In the case of `Clc1ccc2cc3ccccc3cc2c1`, the Potency entry is “inactive”.
The same measure, in the same setting: with `Nc1ccccc1O` the entry was “inactive”.
Consider `Cc1oc(-c2ccccc2)nc1CCC(=O)c1ccc(CC2SC(=O)NC2=O)cc1` (configuration not stated), for which the Potency entry was “inactive”.
Turning to `CS(=O)(=O)CCNCc1ccc(-c2ccc3ncnc(Nc4ccc(OCc5cccc(F)c5)c(Cl)c4)c3c2)o1`, the Potency was 23.9 µM (active).
The same measure, in the same setting: next, `O=C(O)c1c(Cl)cccc1Cl`: “inactive”; `CCC1OCC(COc2ccc(Oc3ccccc3)cc2)O1` (configuration not stated): “inactive”.
For the compound `CCN(Cc1cccnc1)C(=O)c1cccc(Cl)c1[C@]1(C)C(=O)N(Cc2ccc(OC)cc2OC)c2ccc(Cl)cc21`, the Potency is 20.4 µM (active).
On the same count and under the same terms, with `Cn1cc(C(=O)[C@@H]2CCc3nc[nH]c3C2)c2ccccc21` the entry was “inactive”; with `C[C@H]1[C@H]2CC[C@H]3[C@@H]4CC=C5C[C@@H](N(C)C)CC[C@]5(C)[C@H]4CC[C@]23CN1C`, “inactive”; with `Cc1ccc(O)c2ncccc12`, “inactive”.
In the case of `COCCCC/C(=N\OCCN)c1ccc(C(F)(F)F)cc1`, the Potency entry was “inactive”.
Still for that read-out and setting: with `CCCCCCCCCCCCCCCCCC[N+](C)(C)Cc1ccccc1` the figure was 49.5 µM (active); with `CCN(C(=O)c1cc(C)cc(OC[C@H](C)Nc2ccncc2)c1)C(C)C`, “inactive”.
On the same count and under the same terms, next, `O=[N+]([O-])c1cc([N+](=O)[O-])c2ccc(S(=O)(=O)O)cc2c1O`: “inactive”; `Cc1cccc(CN2CCN(C(c3ccccc3)c3ccc(Cl)cc3)CC2)c1` (configuration not stated): “inactive”.
On the same count and under the same terms, with `CCCCN1C(=O)[C@@H]([C@H](O)C2CCCCC2)NC(=O)C12CCN(Cc1ccc(Oc3ccc(C(=O)O)cc3)cc1)CC2` the entry was “inactive”; with `Cc1onc(-c2ccccc2Cl)c1C(=O)N[C@@H]1C(=O)N2[C@@H]1SC(C)(C)[C@@H]2C(=O)O`, “inactive”.
In the case of `O=C1CCCCCN1SSN1CCCCCC1=O`, the Potency result is “inactive”.
Still for that read-out and setting: with `CCCCCOc1ccccc1/C(=C\SC)n1ccnc1` the entry was “inactive”; with `Cc1[nH]nc2c1N=C(c1ccccc1Cl)c1cc([N+](=O)[O-])ccc1N2`, “inactive”; with `c1cc(C(c2ccc(OCC3CO3)cc2)c2ccc(OCC3CO3)cc2)ccc1OCC1CO1` (configuration not stated), “inactive”.
The same measure, in the same setting: next, `CCCCCCCCOC(=O)c1ccc(O)cc1`: “inactive”; `CO[Si](CCCNc1ccccc1)(OC)OC`: “inactive”; `CCCCCCCCS(=O)C(C)Cc1ccc2c(c1)OCO2` (configuration not stated): “inactive”.
On the same count and under the same terms, with `Cc1c(C)c2c(c(C)c1OC(=O)CCC(=O)O)CC[C@@](C)(CCC[C@H](C)CCC[C@H](C)CCCC(C)C)O2` the entry was “inactive”; with `CCOC(=O)/C=C(C)/C=C/C=C(C)/C=C/c1c(C)cc(OC)c(C)c1C`, “inactive”; with `CC[C@H](c1ccc(O)cc1)[C@@H](CC)c1ccc(O)cc1`, “inactive”.
For the compound `Cc1nc(-c2ccc3c(c2)CCN(CCC2CCC(NC(=O)/C=C/c4ccc(F)cc4)CC2)CC3)no1` (configuration not stated), the Potency entry is “inactive”.
The same measure, in the same setting: next, `CN1CCN(CCC(=O)N2c3ccccc3Sc3ccc(C(F)(F)F)cc32)CC1`: “inactive”; `Cc1cc(O)c(C(C)(C)C)cc1C(C)(C)C`: 38.9 µM (active).
The same measure, in the same setting: with `CCCCC(CC)CN=C(N)NC(N)=NCCCCCCN=C(N)NC(N)=NCC(CC)CCCC` (configuration not stated) the figure was 19 µM (active); with `O=C(N/N=C/c1ccccc1O)c1ccncc1`, “inactive”; with `CCN(C(=O)N(CC)c1ccccc1)c1ccccc1`, “inactive”.
Consider `Fc1ccc([C@@H]2CCNC[C@H]2COc2ccc3c(c2)OCO3)cc1`, for which the Potency entry is “inactive”.
`CC[C@@]1(O)C(=O)OCc2c1cc1n(c2=O)Cc2cc3c(CN(C)C)c(O)ccc3nc2-1`: the Potency result is “inactive”.
Consider `O=C1c2ccccc2Cc2ccccc21`, for which the Potency result was “inactive”.

A further assay in a line: A CellTox Green Cytotoxicity Assay to monitor cytotoxicity in HEK293 cells - 24 hour (AID 1224875). Also: nearly all actives have a fitted effect of over 45% in size. The settings on record: CellTox Green fluorescence; series mostly up to 76.8 µM. The essentials:
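Seeding of HEK293 cells together with cytotoxicity dye preceded a 5 h incubation at 37 C/5% CO2. Test compounds in DMSO were then added and fluorescence monitored across 40 h.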
On to `Clc1ccc2cc3ccccc3cc2c1`, for which the Potency entry is “inactive”.
In the case of `CS(=O)(=O)CCNCc1ccc(-c2ccc3ncnc(Nc4ccc(OCc5cccc(F)c5)c(Cl)c4)c3c2)o1`, the Potency entry was “inactive”.
Still for that read-out and setting: with `O=C(O)c1c(Cl)cccc1Cl` the entry was “inactive”; with `CCC1OCC(COc2ccc(Oc3ccccc3)cc2)O1` (configuration not stated), “inactive”; with `CCN(Cc1cccnc1)C(=O)c1cccc(Cl)c1[C@]1(C)C(=O)N(Cc2ccc(OC)cc2OC)c2ccc(Cl)cc21`, “inactive”.
As for `Cn1cc(C(=O)[C@@H]2CCc3nc[nH]c3C2)c2ccccc21`, the Potency entry was “inactive”.
Same read-out and setting: with `C[C@H]1[C@H]2CC[C@H]3[C@@H]4CC=C5C[C@@H](N(C)C)CC[C@]5(C)[C@H]4CC[C@]23CN1C` the entry was “inactive”; with `Cc1ccc(O)c2ncccc12`, “inactive”.
The same measure, in the same setting: with `COCCCC/C(=N\OCCN)c1ccc(C(F)(F)F)cc1` the entry was “inactive”; with `CCN(C(=O)c1cc(C)cc(OC[C@H](C)Nc2ccncc2)c1)C(C)C`, “inactive”; with `O=[N+]([O-])c1cc([N+](=O)[O-])c2ccc(S(=O)(=O)O)cc2c1O`, “inactive”.
The same measure, in the same setting: next, `Cc1cccc(CN2CCN(C(c3ccccc3)c3ccc(Cl)cc3)CC2)c1` (configuration not stated): “inactive”; `CCCCN1C(=O)[C@@H]([C@H](O)C2CCCCC2)NC(=O)C12CCN(Cc1ccc(Oc3ccc(C(=O)O)cc3)cc1)CC2`: “inactive”.
For `Cc1onc(-c2ccccc2Cl)c1C(=O)N[C@@H]1C(=O)N2[C@@H]1SC(C)(C)[C@@H]2C(=O)O`, the Potency entry was “inactive”.
Same read-out and setting: next, `O=C1CCCCCN1SSN1CCCCCC1=O`: “inactive”.
For the compound `CCCCCOc1ccccc1/C(=C\SC)n1ccnc1`, the Potency result was “inactive”.
With `Cc1[nH]nc2c1N=C(c1ccccc1Cl)c1cc([N+](=O)[O-])ccc1N2`, the Potency entry was “inactive”.
Still for that read-out and setting: with `c1cc(C(c2ccc(OCC3CO3)cc2)c2ccc(OCC3CO3)cc2)ccc1OCC1CO1` (configuration not stated) the entry was “inactive”; with `CCCCCCCCOC(=O)c1ccc(O)cc1`, 43.5 µM (active) and 43.6 µM (active).
Same read-out and setting: next, `CCCCCCCCS(=O)C(C)Cc1ccc2c(c1)OCO2` (configuration not stated): “inactive”.
On the same count and under the same terms, with `Cc1c(C)c2c(c(C)c1OC(=O)CCC(=O)O)CC[C@@](C)(CCC[C@H](C)CCC[C@H](C)CCCC(C)C)O2` the entry was “inactive”; with `CCOC(=O)/C=C(C)/C=C/C=C(C)/C=C/c1c(C)cc(OC)c(C)c1C`, “inactive”; with `CC[C@H](c1ccc(O)cc1)[C@@H](CC)c1ccc(O)cc1`, “inactive”.
As to `Cc1nc(-c2ccc3c(c2)CCN(CCC2CCC(NC(=O)/C=C/c4ccc(F)cc4)CC2)CC3)no1` (configuration not stated), the Potency entry is “inactive”.
`Cc1cc(O)c(C(C)(C)C)cc1C(C)(C)C`: the Potency was 24.5 µM (active).
Still for that read-out and setting: with `CCCCC(CC)CN=C(N)NC(N)=NCCCCCCN=C(N)NC(N)=NCC(CC)CCCC` (configuration not stated) the figure was 7.56 µM (active).
`O=C(N/N=C/c1ccccc1O)c1ccncc1`: the Potency result is “inactive”.
Same read-out and setting: with `CCN(C(=O)N(CC)c1ccccc1)c1ccccc1` the entry was “inactive”; with `Fc1ccc([C@@H]2CCNC[C@H]2COc2ccc3c(c2)OCO3)cc1`, “inactive”.
Still for that read-out and setting: next, `CC[C@@]1(O)C(=O)OCc2c1cc1n(c2=O)Cc2cc3c(CN(C)C)c(O)ccc3nc2-1`: 23.9 µM (active); `O=C1c2ccccc2Cc2ccccc21`: “inactive”.
